Bioassay records (PubChem)
Compounds with a hit are over-represented: about 3.1% of the library has one in this group of screens.
PLK1 PBD block: blocks phosphopeptide binding to human PLK1 polo-box domain; AID 720504; actives 2.8% (n = 360,000); Plk1 PBD binding of FITC phosphopeptide, fluorescence polarization; Potency, µM, usual class: inhibitors; P53350; also: series mostly up to about 57 µM; nearly all actives have a fitted effect of over 65% in size
TSHR antag: human thyrotropin receptor antagonism. actives 0.2% (n = 330,000). activity change, negative = inhibition, % at 11.5 µM. P16473. TSHR-expressing cells, TSH-stimulated cAMP HTRF, 2 h; active compounds read low. AID 504810;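 active = activity change below a set negative limit, meaning inhibition stronger than a set level, cut at about -70% in these data; inconclusive = activity change between two set negative limits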
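TSHR-expressing cells, 200/well, pre-treated with compound, then stimulated with EC80 TSH (4nM final) for 2 hours at 37 deg C. cAMP measured by competitive HTRF: anti-cAMP cryptate antibody in lysis buffer plus cAMP-d2, read after 30 minutes at room temperature.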
Vif-APOBEC3G blk: blocks the Vif interaction with human APOBEC3G; AID 602310; Q9HC16; actives 0.076% (n = 410,000); Potency, µM (titrated, usually from 46.1 µM), hits mostly inhibitors; HeLa A3G-eYFP + Vif (tagged APOBEC3G with the HIV-1 protein that degrades it), YFP fluorescence, overnight; also: nearly all actives have a fitted effect of over 60% in size
Target sequence (Q9HC16 whole entry, looked up): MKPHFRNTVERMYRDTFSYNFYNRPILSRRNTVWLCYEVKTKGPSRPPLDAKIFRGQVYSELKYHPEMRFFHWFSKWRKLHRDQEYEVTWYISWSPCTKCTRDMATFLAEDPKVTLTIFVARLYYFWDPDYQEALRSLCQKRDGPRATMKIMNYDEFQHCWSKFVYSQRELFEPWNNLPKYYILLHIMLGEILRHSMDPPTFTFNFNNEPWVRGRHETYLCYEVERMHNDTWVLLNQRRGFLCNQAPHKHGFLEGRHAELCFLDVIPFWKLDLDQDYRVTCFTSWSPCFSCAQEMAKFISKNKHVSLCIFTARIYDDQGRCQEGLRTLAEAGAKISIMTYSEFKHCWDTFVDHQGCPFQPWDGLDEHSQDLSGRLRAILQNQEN
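Read-out is eYFP fluorescence (Ex 488/Em 500-530) from Vif-expressing HeLa A3G-eYFP cells; more signal means A3G escaped Vif-mediated degradation. Cells plated overnight, compound pinned in, incubated overnight at 37 deg C.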
VDR inhibitor: inhibitors of human vitamin D receptor. P11473. VDR-SRC2-3 peptide fluorescence polarization, 2 h. Potency, µM, actives largely listed as inhibitors. actives 0.93% (n = 400,000). AID 504847
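Compounds are added to VDR with labelled SRC2-3 coactivator peptide and held 2 h at room temperature. Inhibition of the VDR–peptide interaction is then read as a change in fluorescence polarization.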
Vif-A3F inh: blocks the Vif interaction with APOBEC3F; HeLa A3F-eYFP + Vif (tagged APOBEC3F with the HIV-1 protein that degrades it), YFP fluorescence increase; actives 0.2% (n = 390,000); Potency, µM (series often up to 46.1 µM); also: nearly all actives have a fitted effect of over 65% in size
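HeLa cells stably expressing A3F-eYFP plus Vif, plated and incubated overnight at 37 deg C, then exposed to compounds overnight at 37 deg C. Blocked degradation read as raised yellow fluorescence (Ex 488/Em 500-530).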
Large screens that a line does not name were inactive. Unless noted, calls follow the shape of the dose curve; as a rule, active = well fitted curve in the direction sought with a large enough effect; inconclusive = small, poorly fitted or top-dose-only effect, or another doubt; inactive = no such curve, though single readings can be large; an effect the other way counts as inactive or inconclusive.

COc1cc(/C=C/C(=O)O)cc(S(=O)(=O)N2CCCc3ccccc32)c1OC	PLK1 PBD block 26.7µM, VDR inhibitor inconclusive
O=C(C[n+]1ccc2ccccc2c1)c1cccc2ccccc12	PLK1 PBD block 24µM
O=C1CCC[C@@H]2C[C@@]3(C[C@@H]4CCN1[C@H]24)Nc1ccccc1NC3=NC1CCCCC1	none (no result: PLK1 PBD block, TSHR antag, VDR inhibitor, Vif-A3F inh)
COC(=O)c1ccccc1NC(=S)NC(NC(=O)c1ccccc1[N+](=O)[O-])C(Cl)(Cl)Cl (configuration not stated)	PLK1 PBD block 27µM (no result: Vif-A3F inh)
COC(=O)C1=C(C)N(Cc2ccc(C)cc2)C(=O)/C1=C\c1ccc(O)c(OC)c1	Vif-APOBEC3G blk inconclusive, VDR inhibitor inconclusive
CN(C)S(=O)(=O)c1cccc(C(=O)OCC(=O)Nc2ccccc2OC(F)F)c1	PLK1 PBD block 26.7µM, VDR inhibitor inconclusive
Cc1ccc(/C=C/C(=O)OCC(=O)N2CC(=O)Nc3ccccc32)o1	PLK1 PBD block 27µM
CC(NC1=CC(=O)c2cccnc2C1=O)C(O)c1ccccc1 (configuration not stated)	PLK1 PBD block inconclusive, Vif-APOBEC3G blk 10µM, VDR inhibitor inconclusive, Vif-A3F inh inconclusive (no result: TSHR antag)
Cc1ccc(C2=C(O)c3ccccc3C(=O)C2=O)cc1	none
O[C@@H]1COC2[C@@H](O)CO[C@@H]21 (some centres not stated)	none (no result: PLK1 PBD block, TSHR antag, Vif-APOBEC3G blk, Vif-A3F inh)
CCOC(=O)C1CCCN(C(=O)CSc2nc(C)cc(C)n2)C1 (configuration not stated)	Vif-A3F inh inconclusive
Cc1cc(C)c(NC(=S)N(CCN(C)C)Cc2cccs2)c(C)c1	none
COc1cc2c(C(=O)N3CCN(c4cccc(Cl)c4)CC3)cn(C)c(=O)c2cc1OC	Vif-APOBEC3G blk inconclusive
COC(=O)C1=NN(C(C)=O)C2(CC(=O)N(c3cccc(C)c3)C2=O)C1 (configuration not stated)	none
O=C(Nc1cc(S(=O)(=O)N2CCOCC2)ccc1O)c1ccco1	PLK1 PBD block 30µM
O=C1Nc2ccccc2C1(O)C/C(=N/O)c1ccccc1 (configuration not stated)	PLK1 PBD block 27µM, VDR inhibitor inconclusive
O=C(O)COc1ccc2c(c1)O/C(=C\c1cccs1)C2=O	none
COc1cccc2nc3cc(C)c(C)cc3nc12	PLK1 PBD block 17µM, VDR inhibitor 22µM
COC(=O)[C@H](C)[C@H](CC(C)C)NC(=O)[C@H](C)[C@H](CC(C)C)NC(=O)c1ccccn1	none (no result: PLK1 PBD block, TSHR antag, Vif-A3F inh)
CN1CC[C@@]2(CCCN(C(=O)c3cccc(F)c3)C2)C1	none (no result: PLK1 PBD block, TSHR antag, Vif-APOBEC3G blk, Vif-A3F inh)
CC(=O)c1ccc(NC(=O)c2sc3nc(C)c(C)c(C)c3c2N)cc1	none
O=C(O)/C=C\C(=O)Nc1ccc(Oc2ccccc2)cc1	none
CCCC(=O)c1ccc(N2CCC(C)CC2)c(F)c1	PLK1 PBD block 24µM
CC(=O)Nc1ccc2c(=O)n(-c3ccccc3)sc2c1	PLK1 PBD block 2.4µM (no result: TSHR antag, VDR inhibitor)
Cc1nc2c3ccccc3nc(NNC(=O)CCC(=O)NCCN3CCN(c4ccccc4F)CC3)n2n1	PLK1 PBD block 29.9µM
Cc1cc(C)nc(SSc2nc(C)cc(C)n2)n1	PLK1 PBD block 1.9µM, VDR inhibitor 7.1µM, Vif-A3F inh inconclusive
CCOCCCn1c(SCC(=O)NC2CCCC2)nc2ccccc2c1=O	PLK1 PBD block 27µM, VDR inhibitor inconclusive
CC(C)C(C(=O)O)N1C(=O)/C(=C/c2ccc(Br)cc2)SC1=S (configuration not stated)	VDR inhibitor 5µM (no result: PLK1 PBD block, TSHR antag, Vif-APOBEC3G blk, Vif-A3F inh)
CC(=O)NCCNc1nc(-c2cccnc2)nc2ccccc12	none (no result: PLK1 PBD block, TSHR antag, Vif-APOBEC3G blk, Vif-A3F inh)
Cc1ccc(N2C(=O)CSC23C(=O)N(CC(=O)Nc2ccccc2F)c2ccccc23)cc1C (configuration not stated)	none (no result: PLK1 PBD block, TSHR antag)
COC(=O)c1ccc(-n2nnnc2SC)cc1	PLK1 PBD block 21µM
CCSc1nc2c(c(=O)[nH]c(=O)n2C)n1CC(O)COc1ccccc1 (configuration not stated)	none
O=c1c2ccccc2sn1-c1ccc(S(=O)(=O)N2CCCC2)cc1	PLK1 PBD block 1.06µM, VDR inhibitor inconclusive
Cc1ccccc1N1C(=O)CC2(CCCC2)CC1=O	none
O=S(=O)(c1ccc(OC(F)(F)F)cc1)N1CCC(O)(c2cccc(C(F)(F)F)c2)CC1	PLK1 PBD block 27µM, VDR inhibitor inconclusive
COc1cccc(/C=C2/C(=O)NN(c3ccc(Br)cc3)C2=O)c1O	PLK1 PBD block 7.5µM, VDR inhibitor inconclusive
CCOc1ccc(NC(=O)C2CC(=O)N(c3ccc(C(C)C)cc3)C2)cc1 (configuration not stated)	none (no result: PLK1 PBD block, TSHR antag)
CCOC(=O)CSc1n[nH]c(=S)s1	PLK1 PBD block 26.7µM
COc1ccc(Cn2nnnc2C(c2ccccn2)N2CCN(c3cc(Cl)ccc3C)CC2)cc1 (configuration not stated)	TSHR antag -93
COc1ccc(NC(=O)CSc2nc3ccccc3c(=O)n2CCCN2CCCCC2)c(OC)c1	PLK1 PBD block 24µM
Cc1ccc(/C=N/n2c(COc3ccccc3)n[nH]c2=S)cc1	PLK1 PBD block 21µM
CC(C)(C)OC(=O)NCCCCCc1cn([C@@H](CO)C(=O)NCCCCCCCCCCC(=O)N2CCN(C(=O)OC(C)(C)C)CC2)nn1	TSHR antag -95
CCC(=O)c1ccc(N2CCC(C)CC2)c(F)c1	none
NC(=O)c1ccc[n+](CCC[n+]2cccc(C(N)=O)c2)c1	PLK1 PBD block inconclusive
CC(=O)Oc1ccc2nc(/C=C/c3ccc(C=O)cc3)oc(=O)c2c1	none
C[C@H]1CC[C@@H]2N(C1)C[C@H]1[C@@H]3C[C@H]4[C@@H](C/C(=N\O)[C@H]5C[C@@H](O)CC[C@@]54C)[C@@H]3CC[C@H]1[C@]2(C)O	none (no result: PLK1 PBD block, TSHR antag, Vif-APOBEC3G blk, Vif-A3F inh)
CCN1/C(=C\C=C(C(C)=O)C(C)=O)Sc2ccccc21	Vif-APOBEC3G blk 22µM, Vif-A3F inh 22µM
O=C(O)CN1C(=O)/C(=C\c2cccc(OCc3ccc(Cl)cc3)c2)SC1=S	PLK1 PBD block 21µM, VDR inhibitor 50µM
C=C1C(=O)c2sccc2C(c2ccc(OC)c(OC)c2)C1COC(C)=O (configuration not stated)	PLK1 PBD block 27µM, Vif-APOBEC3G blk inconclusive, VDR inhibitor inconclusive (no result: TSHR antag)
CCCCn1c(SCC(=O)Nc2ccc3c(c2)CCC3)nc2ccccc2c1=O	PLK1 PBD block 30µM
Cc1ccc(Nc2nc(NCc3ccco3)nc3nccnc23)cc1C	none (no result: PLK1 PBD block, TSHR antag, Vif-A3F inh)
Cc1ccc(NC(=S)c2ccncc2)c(C)c1	VDR inhibitor 35.5µM
COCc1nnc(NC(=O)c2ccccc2Oc2ccccc2)s1	none
COCCCNC(=O)CSc1nc2ccccc2c(=O)n1CCCN1CCCCC1	none
c1ccc2c(c1)ccn2-n1ccc2ccccc21	none (no result: PLK1 PBD block, TSHR antag, VDR inhibitor, Vif-A3F inh)
COC(=O)c1ccc(C(=O)OC)c(N)c1	none (no result: PLK1 PBD block, Vif-APOBEC3G blk, VDR inhibitor, Vif-A3F inh)
CC(C)(C)n1ncc2c(=O)n(Cc3c(F)ccc(F)c3Cl)cnc21	none (no result: PLK1 PBD block, TSHR antag, VDR inhibitor, Vif-A3F inh)
Cn1c(SCC(=O)NCc2ccco2)nnc1-c1cccc(NC(=O)c2ccccc2)c1	none (no result: PLK1 PBD block, TSHR antag, VDR inhibitor, Vif-A3F inh)
COc1cc(/C=C2/C(=O)NN(c3ccc(Cl)cc3)C2=O)cc(Br)c1O	PLK1 PBD block inconclusive, VDR inhibitor 71µM, Vif-A3F inh inconclusive
CN1C=CC(=C2C=CN(C)C=C2)C=C1	none (no result: PLK1 PBD block, TSHR antag, Vif-APOBEC3G blk, Vif-A3F inh)
